Experimental findings from PubChem BioAssay (NCI) are described below.

Compounds without any hit were thinned out: in the full panel of roughly 83,000, 20% have a hit.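 The endpoint reported here, percent growth, reads 100 for growth as untreated, 0 for no net growth and -100 for all cells dead.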 Unmarked numbers belong to inactive results. The source made the active and inactive calls. Rule for the calls: active = growth percent below 10; inactive = the rest.

Test systems include HCT-15 colon; HT29 colon; SNB-75 CNS; SNB-19 CNS; U251 CNS; PC-3 prostate; SK-MEL-5 melanoma; UACC-62 melanoma; LOX IMVI melanoma; SK-MEL-28 melanoma; SK-MEL-2 melanoma; SN12C renal; UO-31 renal; TK-10 renal; ACHN renal; CAKI-1 renal; CCRF-CEM leukemia; MOLT-4 leukemia; A498 renal; EKVX NSCLC.
Assay in all cases: NCI-60 one-dose screen, 48 h (100 = growth as untreated, 0 = no growth, -100 = all killed)
Holding throughout (settings): 10 µM unless noted

With `COc1cccc2c1[C@H](OC)[C@]13O[C@@]1(C2=O)[C@H](O)[C@H](C)[C@@](O)(C(=O)[C@@H]1O[C@H]1C)[C@@H]3O`, the growth in the assay with HCT-15 colon is -14.8% (active); in the assay on HT29 colon, -28.9% (active); with SNB-75 CNS it was -61.7% (active); with SNB-19 CNS it was 1.38% (active); in the assay with U251 CNS it was -13.3% (active); in the assay on PC-3 prostate, -19.4% (active). Also, the growth in the assay on SK-MEL-5 melanoma was -97.7% (active); in the assay on UACC-62 melanoma, -45.5% (active); in the assay with LOX IMVI melanoma, -62% (active); with SK-MEL-28 melanoma it was -10.4% (active); with SK-MEL-2 melanoma, -55.7% (active); in the assay with SN12C renal, -8.82% (active). The growth is -16.1% (active) with UO-31 renal; -22.6% (active) with TK-10 renal; 1.83% (active) with ACHN renal; -23.4% (active) in the assay on CAKI-1 renal; -20.3% (active) with CCRF-CEM leukemia; -39.8% (active) in the assay with MOLT-4 leukemia.
Turning to `CC(=C(c1ccc(OCCCN(C)C)cc1)c1ccc(OCCCN(C)C)cc1)c1ccc(Cl)cc1`, the growth in the assay on HCT-15 colon is 41.6%; in the assay with HT29 colon, 45.7%; with SNB-75 CNS, 75.8%; in the assay with SNB-19 CNS it was 92.9%; in the assay on U251 CNS it was 92.1%; with PC-3 prostate, 87.5%. Besides, the growth is 98.5% in the assay on SK-MEL-5 melanoma; 101% in the assay on UACC-62 melanoma; 76.6% in the assay with LOX IMVI melanoma; 99.2% in the assay with SK-MEL-28 melanoma; 99.3% with SK-MEL-2 melanoma; 85.5% in the assay with SN12C renal. Moreover, the growth in the assay with UO-31 renal was 88.5%; in the assay with TK-10 renal it was 96.5%; in the assay with ACHN renal, 92.6%; with CAKI-1 renal, 92.6%; in the assay with A498 renal it was 79.2%; in the assay on CCRF-CEM leukemia, 66.8%. For the same molecule, the growth with MOLT-4 leukemia was 65.3%.
Take `NS(=O)(=O)c1cccc(Nc2nc(SCC(=O)c3ccc(Cl)cc3)nc3c2CCC3)c1`: the growth is 96.7% in the assay with HCT-15 colon; 109% in the assay on HT29 colon; 87% in the assay with SNB-75 CNS; 62.5% with SNB-19 CNS; 63.9% with U251 CNS; 93.9% in the assay with PC-3 prostate. Besides, the growth with SK-MEL-5 melanoma was 94.9%; with UACC-62 melanoma, 97.1%; in the assay on LOX IMVI melanoma, 86.2%; in the assay on SK-MEL-28 melanoma, 104%; with SK-MEL-2 melanoma, 98%; with SN12C renal, 98%. Besides, the growth in the assay with UO-31 renal is 90.9%; in the assay on TK-10 renal, 119%; in the assay with ACHN renal, 92.4%; in the assay on CAKI-1 renal it was 86.7%; in the assay with A498 renal it was 79.4%; in the assay on CCRF-CEM leukemia, 98.3%. Besides, the growth with MOLT-4 leukemia was 105%.
Regarding `CCCCSC1=C(Cl)CN(c2ccccc2)C1=O`, the growth in the assay with HCT-15 colon was 101%; with HT29 colon, 114%; in the assay on SNB-75 CNS, 105%; with SNB-19 CNS, 101%; in the assay on U251 CNS, 99.6%; with PC-3 prostate, 103%. Besides, the growth in the assay on SK-MEL-5 melanoma is 101%; with UACC-62 melanoma it was 95.7%; in the assay on LOX IMVI melanoma, 36.4%; in the assay on SK-MEL-28 melanoma, 101%; in the assay on SK-MEL-2 melanoma it was 121%; with EKVX NSCLC, 97.8%. The growth with UO-31 renal was 92.2%; in the assay on TK-10 renal, 134%; in the assay with ACHN renal it was 106%; in the assay on CAKI-1 renal it was 94%; in the assay with A498 renal, 108%; in the assay with CCRF-CEM leukemia, 117%. In addition, in the assay with MOLT-4 leukemia, the growth is 105%.
Consider `O=c1c2cc(-c3ccc(F)cc3F)ccc2n(O)c(=O)n1-c1cccc(C(F)(F)F)c1`, for which the growth in the assay on HCT-15 colon was 10.5%; in the assay on HT29 colon it was 62.9%; in the assay with SNB-75 CNS it was -19.4% (active); in the assay with SNB-19 CNS, 10.5%; in the assay with U251 CNS it was 5.79% (active); in the assay on PC-3 prostate, -0.871% (active). Besides, the growth with SK-MEL-5 melanoma was -59.7% (active); with UACC-62 melanoma, -0.381% (active); in the assay on LOX IMVI melanoma, 12.5%; in the assay on SK-MEL-28 melanoma it was 27.2%; in the assay on SK-MEL-2 melanoma, -34.3% (active); in the assay with SN12C renal, 0.105% (active). In addition, the growth was 8% (active) in the assay with UO-31 renal; 1.66% (active) in the assay with TK-10 renal; 0.899% (active) with ACHN renal; -16.4% (active) with CAKI-1 renal; -22.4% (active) with A498 renal; 0.581% (active) in the assay on MOLT-4 leukemia.
Consider `COc1ccc(NC2=C(Br)C(=O)C(C)=C(C)C2=O)cc1OC`, for which the growth with HCT-15 colon is 97.9%; in the assay on HT29 colon, 111%; in the assay with SNB-75 CNS, 77.1%; in the assay with SNB-19 CNS it was 84.9%; in the assay on U251 CNS it was 84%; with PC-3 prostate it was 69.7%. Further, the growth was 69.7% in the assay with SK-MEL-5 melanoma; 88% in the assay on UACC-62 melanoma; 73.7% in the assay on LOX IMVI melanoma; 112% in the assay on SK-MEL-28 melanoma; 106% in the assay with SK-MEL-2 melanoma; 100% with SN12C renal. Also, the growth was 83.5% with UO-31 renal; 165% in the assay with TK-10 renal; 99.7% in the assay on ACHN renal; 99.1% in the assay with CAKI-1 renal; 95% in the assay on A498 renal; -27.9% (active) in the assay on CCRF-CEM leukemia. Further, the growth in the assay on MOLT-4 leukemia was -41.6% (active).
In the case of `C#CCN(C)CCCOc1ccc(NCc2ccc(C(=O)NO)cc2)cc1Cl`, the growth in the assay with HCT-15 colon is 20%; with HT29 colon, 16.2%; with SNB-75 CNS, 10.4%; with SNB-19 CNS it was 35.2%; in the assay with U251 CNS, 20%; in the assay with PC-3 prostate, 29.4%. The growth in the assay with SK-MEL-5 melanoma was 9.67% (active); in the assay with UACC-62 melanoma, -6.34% (active); in the assay on LOX IMVI melanoma it was 10.6%; in the assay on SK-MEL-28 melanoma it was 24%; in the assay with SK-MEL-2 melanoma, 15%; in the assay with SN12C renal it was 37.8%. Also, the growth was -13.7% (active) in the assay on UO-31 renal; -3.24% (active) in the assay on TK-10 renal; 9.03% (active) in the assay with ACHN renal; 8.63% (active) with CAKI-1 renal; -14.9% (active) in the assay with A498 renal; 13.7% in the assay on CCRF-CEM leukemia. Moreover, the growth with MOLT-4 leukemia is 17.3%.
For the molecule `C=C(C)[C@@H]1CC[C@]2(COP(=O)(OCC)OCC)CC[C@]3(C)[C@H](CC[C@@H]4[C@@]5(C)CC[C@H](OP(=O)(OCC)OCC)C(C)(C)[C@@H]5CC[C@]43C)[C@@H]12`, the growth in the assay with HCT-15 colon is 6.86% (active); in the assay on HT29 colon, 35.2%; in the assay on SNB-75 CNS it was 75.3%; in the assay on SNB-19 CNS, 50.7%; in the assay with U251 CNS, 42.2%; with PC-3 prostate it was 22.7%. Besides, the growth was 11.5% in the assay with SK-MEL-5 melanoma; 43.1% in the assay on UACC-62 melanoma; 25.4% in the assay on LOX IMVI melanoma; 77.5% in the assay on SK-MEL-28 melanoma; 67.9% in the assay with SK-MEL-2 melanoma; 26.6% in the assay on EKVX NSCLC. Further, the growth is 22.6% in the assay on UO-31 renal; 68.5% with TK-10 renal; 41.4% in the assay on ACHN renal; 35.2% in the assay on CAKI-1 renal; 39.4% in the assay on CCRF-CEM leukemia; 27.8% in the assay on MOLT-4 leukemia.
